# Source: PubChem BioAssay (The Scripps Research Institute Molecular Screening Center)
# PRMT1 inh – PRMT1 (human) inhibition, primary screen; Q99873; recombinant PRMT1, activity-based probe fluorescence polarization; 370,000 tested, 1.3% active; inhibition, % at 2.79 µM;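 active = inhibition above about 21% made by adding two undisclosed values, limit read from the data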
# MBD2 DNA inh – inhibitors of human MBD2 binding to methylated oligonucleotide; Q9UBB5; TR-FRET; inhibition, % at 4.4 µM; 370,000 tested, 0.31% active; AID 686964; in the data active = inhibition above about 13%
# LEDGF integ inh – blocks HIV-1 LEDGF/p75-dependent DNA integration; TR-FRET IN-LEDGF/p75 DNA integration, Eu/Cy5; inhibition, % at 3.7 µM; 370,000 tested, 0.64% active; AID 743269;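 active = inhibition above the screen-wide mean plus 3 SD, cut at about 13% in these data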;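 also: signal is the Cy5 over europium emission ratio at 671 and 618 nm; 0% = plate median of compound wells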
# ABHD5 PLIN5 PPI – ABHD5-PLIN5 protein interaction inhibition. Split G. princeps luciferase complementation, luminescence, 4 h. inhibition, % at 4 µM. 360,000 tested, 0.78% active;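 active = inhibition above the mean inhibition across every tested compound plus 3 SD, cut at about 22% in these data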;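 also: 0% = DMSO only wells and the 100% control is not disclosed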
# rCAG RNA binder – r(CAG) repeat RNA binding. TO-PRO-1 dye displacement fluorescence. inhibition, % at 3 µM. 370,000 tested, 1.3% active. AID 651821;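 active = inhibition above the plate cutoff, the mean of all test compounds on that plate plus 3 SD, cut at about 35% in these data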;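 also: 0% = DMSO alone and 100% = 100 µM mitoxantrone as full dye displacement; higher means more dye released from RNA so lower well fluorescence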
# UHRF1 binding – human UHRF1 methylated DNA binding inhibitors; 370,000 tested, 0.75% active; inhibition, % at 4.4 µM; UHRF1 binding to methylated oligo, TR-FRET; Q96T88; in the data active = inhibition above about 21%;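 also: UHRF1 SRA domain binding a hemimethylated CpG hairpin DNA probe; 0% = median of test compound wells and 100% = reference inhibitor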
# Target sequence (Q96T88 whole entry, looked up, the tested form may be a part): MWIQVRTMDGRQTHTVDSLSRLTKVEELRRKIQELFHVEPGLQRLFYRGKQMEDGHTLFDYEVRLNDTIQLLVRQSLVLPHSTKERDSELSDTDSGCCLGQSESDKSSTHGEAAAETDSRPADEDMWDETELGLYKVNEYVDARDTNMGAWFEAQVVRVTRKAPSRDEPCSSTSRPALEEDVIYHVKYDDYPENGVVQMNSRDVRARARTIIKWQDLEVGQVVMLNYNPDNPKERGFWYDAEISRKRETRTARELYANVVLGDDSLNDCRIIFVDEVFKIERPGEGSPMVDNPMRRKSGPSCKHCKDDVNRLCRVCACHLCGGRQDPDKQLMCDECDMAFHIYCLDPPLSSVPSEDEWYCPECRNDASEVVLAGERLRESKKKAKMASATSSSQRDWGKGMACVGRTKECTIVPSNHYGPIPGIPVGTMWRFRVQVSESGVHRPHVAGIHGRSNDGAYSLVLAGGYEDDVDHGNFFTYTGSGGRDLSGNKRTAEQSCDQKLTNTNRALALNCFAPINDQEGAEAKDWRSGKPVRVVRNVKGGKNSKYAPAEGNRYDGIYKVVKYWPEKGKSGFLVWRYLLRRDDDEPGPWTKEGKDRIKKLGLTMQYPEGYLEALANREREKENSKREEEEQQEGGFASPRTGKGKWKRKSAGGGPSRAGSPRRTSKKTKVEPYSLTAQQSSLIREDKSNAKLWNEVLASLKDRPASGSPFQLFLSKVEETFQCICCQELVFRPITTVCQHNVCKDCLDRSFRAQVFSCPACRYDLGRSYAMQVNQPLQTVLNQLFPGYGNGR
# rCAG binder conf – r(CAG) RNA repeat binding, confirmation; shares compounds with rCAG RNA binder; TO-PRO-1 dye displacement fluorescence; inhibition, % at 3 µM; 4,300 tested, 70% active; AID 652065;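 active = inhibition above a per-plate cutoff, the mean inhibition of sample wells plus 3 SD, cut at about 35% in these data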;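 also: loss of TO-PRO-1 fluorescence as compound displaces dye from 1x1 AA loop RNA; 0% = DMSO only wells and 100% = 100 µM mitoxantrone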
# dCAG dye counter – disrupts DNA CAG TO-PRO-1 complex, flagging rCAG hits; shares compounds with rCAG RNA binder; d(CAG) DNA oligo TO-PRO-1 dye displacement, fluorescence; inhibition, % at 3 µM; 4,300 tested, 94% active;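 active = inhibition above its plate's cutoff, the mean test-well inhibition plus 3 SD, cut at about 4.8% in these data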;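 also: 0% = DNA dye mix with DMSO and 100% = 100 µM mitoxantrone; hits displace the dye from DNA and so lower well fluorescence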
# Numbers without * were called inactive; x = no result given. This is a sample that favours compounds with a hit; in the whole collection about 4.1% have one here.
SMILES,PRMT1 inh,MBD2 DNA inh,LEDGF integ inh,ABHD5 PLIN5 PPI,rCAG RNA binder,UHRF1 binding,rCAG binder conf,dCAG dye counter
COc1ccc(C(=O)NNC(=S)NC(=O)c2cc(-c3ccccc3)nc3ccccc23)cc1,4.2,0.5,0.4,-0.4,65.5*,-5.7,78.5*,33.2*
O=C(CSc1nc2ccccc2n1CCc1ccccc1)c1ccc(O)c(O)c1,17.7,25.9*,32.2*,-0.6,60.7*,57.5*,63.7*,38.1*
N#Cc1c(-c2ccccc2)nc(SCC(=O)N(c2ccccc2)c2ccccc2)[nH]c1=O,8.3,0.4,-2.5,-1.7,73.2*,2.2,82.1*,40.9*
CC(C)(C)c1ccc(S(=O)(=O)NC(=O)C2(C)CCN2C(=O)Cc2ccccc2Cl)cc1 (configuration not stated),0.0,-1.6,1.0,1.7,47.0*,1.2,56.1*,20.6*
CC(=O)N(C)C[C@@H]1OCc2ccccc2-c2c(n(C)c3ccccc23)C(=O)N([C@@H](C)CO)C[C@@H]1C,1.9,1.4,-1.3,x,3.2,-0.3,x,x
Cc1ccc(S(=O)(=O)Oc2ccccc2/C=C2/SC(=O)NC2=O)cc1,4.0,4.1,-0.8,-1.6,43.9*,3.3,35.7*,7.0*
C=CCN1C(=O)[C@@H](CC(=O)NCc2cccc3ccccc23)[C@]2(C(=O)OCC)CCCCC/C=C/12,-4.2,2.2,8.1,x,2.9,0.8,x,x
CCC(C)N(C(=O)c1oc(=O)c2ccccc2c1-c1ccc(C)cc1)C(C)CC (configuration not stated),0.4,-3.4,-1.7,x,2.4,5.2,x,x
CCn1c2ccccc2c2cc(NC(=O)COC(=O)c3cc(F)ccc3F)ccc21,-0.4,-4.2,1.6,x,2.3,2.5,x,x
O=C(NCCc1ccccc1Cl)[C@@H]1CCCN1C(=O)[C@@H](NC(=O)N1CCOCC1)c1ccccc1,3.9,-3.7,-1.3,x,-0.3,0.9,x,x
CCOc1ccc(Br)cc1S(=O)(=O)Nc1cccc(S(=O)(=O)Nc2ccccc2C(=O)O)c1,0.7,2.8,-4.8,-4.8,78.5*,0.6,83.0*,47.7*
CCCCOc1ccc(-c2c(C(=O)Nc3ccccc3)c(C)[nH]c(=S)c2C#N)cc1,23.1*,3.8,0.9,-3.8,60.0*,-0.5,36.0*,15.8*
O=S(=O)(Nc1ncnc2scc(-c3ccc(F)cc3)c12)c1cc(F)ccc1F,-3.9,4.5,1.7,-10.1,53.8*,0.9,54.8*,20.3*
COc1ccc(Cl)cc1NC(=O)[C@@]1(CC(=O)O)CC(/C=C/c2ccccc2)=NO1,0.8,-1.3,5.9,-8.2,38.1*,1.8,35.8*,8.2*
Cc1ccccc1NC(=O)Nc1nc(C(N)C2CCCCC2)cs1 (configuration not stated),1.2,8.0,5.1,11.0,20.0,1.4,x,x
CN1[C@@H](Cc2ccccc2)COc2cccc(N3CCSCC3)c2S1(=O)=O,15.5,4.3,0.5,x,5.2,4.0,x,x
Cc1noc(C)c1S(=O)(=O)N1CCCc2nc(-c3ccc(F)cc3)ccc21,-6.0,1.1,7.4,x,2.0,10.4,x,x
COc1ccc(OC)c(CN2C(=O)COc3ccccc3C2c2nnnn2C2CCCC2)c1 (configuration not stated),2.8,-2.6,5.0,x,0.3,-1.3,x,x
CCOC(=O)[C@]12CCCC=C1N(Cc1ccc(OC)cc1)C(=O)[C@@H]2CC(=O)NCC12CC3CC(CC(C3)C1)C2,1.4,4.3,-3.4,x,4.1,2.3,x,x
Cc1ccc2c(c1)c(Sc1ccccc1)c(CC(=O)O)n2C,2.0,-4.1,7.1,-5.2,34.9*,1.9,26.3,5.2*
CCC(C)(C)NC(=O)c1ccc(Sc2nncn2C)c([N+](=O)[O-])c1,1.2,2.5,-0.4,2.6,-1.7,3.4,x,x
COC(=O)C1=C(C)N(C)C(=NCc2ccc(C(F)(F)F)cc2)NC1c1cccc(Cl)c1 (configuration not stated),-4.1,-1.6,-1.3,x,8.4,-3.0,x,x
CC1(C(=O)NS(=O)(=O)c2ccc(Cl)cc2)CCN1C(=O)Cc1cccc2ccccc12 (configuration not stated),-3.3,1.9,5.3,2.3,45.7*,1.4,31.4,7.6*
COc1ccc(-c2cc(-c3ccccc3)nc(SC(C)C(=O)O)c2C#N)cc1 (configuration not stated),0.7,1.4,-4.4,-3.5,70.5*,-3.0,75.7*,38.0*
